Source: PubChem (National Center for Advancing Translational Sciences (NCATS))
Rows were chosen to be rich in hits. Some 8.1% of all compounds tested hit in one or more screens of this group.
KB-3-1 tox – qHTS assay for MDR1-selective chemotherapeutics: Primary screen using the parental adenocarcinoma cell KB-3-1; Potency, µM (top dose mostly 46.1 µM), hits mostly cytotoxic; KB-3-1 viability, CellTiter-Glo ATP luminescence, 72 h; 1.4% of 400,000 active; note: nearly all actives have a fitted effect of over 60% in size
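Cells are dispensed, compounds pinned in, plates held at 37 °C for 72 h, then CellTiter-Glo is added and luminescence read after 10 minutes. Cell line: parental KB-3-1 in phenol-red-free DMEM, 10% FBS.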
MCF10A rerep – A quantitative high throughput screen for small molecules that induce DNA re-replication in MCF 10a normal breast cells; Potency, µM (titrated, usually from 46.1 µM), actives largely listed as activators; 2.9% of 350,000 active; AID 624296, 2012; MCF 10A DNA re-replication, Hoechst nuclear intensity, 48 h; note: nearly all actives have a fitted effect of over 50% in size
SW480 rerep – A quantitative high throughput screen for small molecules that induce DNA re-replication in SW480 colon adenocarcinoma cells | 1.8% of 340,000 active | SW480 DNA re-replication, Hoechst DNA content imaging, 48 h | Potency, µM (doses to about 46.1 µM), usual class: activators; note: nearly all actives have a fitted effect of over 55% in size
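Quantitative HTS format with DMSO vehicle controls; 48 hr drug incubation at 37 C, then 40 min Hoechst staining and scanning imager measurement at 405 nm excitation.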
KB-V1 cytotox – qHTS assay for MDR1-selective chemotherapeutics: Primary screen using the drug-selected MDR subline cells KB-V1 | KB-V1 MDR cells viability, CellTiter-Glo, 72 h | Potency, µM (highest dose often 46.1 µM), most hits filed as cytotoxic | 3.4% of 400,000 active; note: nearly all actives have a fitted effect of over 60% in size
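Readout: CellTiter-Glo luminescence, 10 min after addition. Cells: KB-V1 MDR subline, 72 h at 37 degrees C with compound. Analysis: corrected, normalized data fitted to concentration-effect curves.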
ELG1 repair inh – qHTS screen for small molecules that inhibit ELG1-dependent DNA repair in human embryonic kidney (HEK293T) cells expressing luciferase-tagged ELG1 | HEK293T ELG1-luciferase reporter, luminescence, 16 h; DNA damage induced by 5-fluorouridine | Potency, µM (doses to about 46.1 µM), hits mostly inhibitors | 2.3% of 330,000 active; note: nearly all actives have a fitted effect of over 55% in size
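Luminescence from the luciferase reporter, measured 30 min after ONE-Glo reagent at room temperature, was the read-out. Beforehand, 2,000 cells per well were exposed for 16 hr at 37 °C to 5-fluorouridine together with compound or vehicle.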
Large screens that a line does not name were inactive. Calls come from the whole dose curve; as a rule, active = well fitted curve in the direction sought with a large enough effect; inconclusive = small, poorly fitted or top-dose-only effect, or another doubt; inactive = no such curve, though single readings can be large; an effect the other way counts as inactive or inconclusive.

COCCCn1c(SCc2ccccc2)nc2cc(OC)c(OC)cc2c1=N	KB-3-1 tox inconclusive, KB-V1 cytotox inconclusive, ELG1 repair inh 16.4µM
COc1ccc(CNC(=O)c2cc3c(=O)n4cccc(C)c4nc3s2)cc1	none (no result: MCF10A rerep, SW480 rerep, ELG1 repair inh)
O=C(CN1C(=O)CCC1=O)Nc1nc(-c2ccc3ccccc3c2)cs1	MCF10A rerep 1.5µM, ELG1 repair inh inconclusive
Cc1ccc(C)c(N2CCN(C(=O)c3ccc(Cl)c(NC4=NC5CS(=O)(=O)CC5S4)c3)CC2)c1 (stereo unspecified)	none
Cc1ccc(Cc2nc3ccccc3nc2SCC(=O)N2CCc3ccccc32)cc1	none (no result: MCF10A rerep, SW480 rerep, ELG1 repair inh)
CCn1c(=O)cc(SCC(=O)NCc2ccc(C)o2)c2ccccc21	MCF10A rerep 21µM, KB-V1 cytotox inconclusive
CN(Cc1ccc(Cl)c(Cl)c1)C(=O)CN1C(=O)NC2(CCCC2)C1=O	none
COc1ccc(C2CC(C)(c3ccc(OC)cc3)Nc3ccccc3N2)cc1 (stereo unspecified)	KB-3-1 tox 21µM, MCF10A rerep inconclusive, SW480 rerep inconclusive, KB-V1 cytotox inconclusive
Cc1ccc(NC(=O)CSCC(=O)OCc2cc(=O)oc3cc(O)ccc23)c(C)c1	SW480 rerep inconclusive
Cn1c(CC(=O)Nc2ccc(Cl)c(Cl)c2)nnc1SCC(=O)Nc1nccs1	none
Cc1ccc(S(=O)(=O)N2CCC(=O)N([C@H](COC(=O)Nc3ccccc3)Cc3ccccc3)CC2)cc1	KB-V1 cytotox inconclusive (no result: MCF10A rerep, SW480 rerep, ELG1 repair inh)
O=c1cc(CSc2nc(NCc3ccccc3)c3ccccc3n2)nc2ccc(Cl)cn12	KB-V1 cytotox 2.3µM, ELG1 repair inh inconclusive
CCOC(=O)CNC(=O)C(Cc1ccccc1)NS(=O)(=O)c1cccs1 (stereo unspecified)	MCF10A rerep 20.6µM
COC(=O)c1sccc1NC(=O)CN(C)NS(=O)(=O)c1ccc(Cl)cc1	MCF10A rerep inconclusive, SW480 rerep inconclusive, KB-V1 cytotox inconclusive
CSc1ccc(CN2CCN(Cc3ccc([N+](=O)[O-])cc3)CC2)cc1	KB-3-1 tox inconclusive, MCF10A rerep 14.6µM, KB-V1 cytotox 2.06µM, ELG1 repair inh inconclusive
CCC(C)NC(=O)Cn1nc([N+](=O)[O-])c(Cl)c1C (stereo unspecified)	SW480 rerep inconclusive
CS(=O)(=O)N(CC(=O)NCCc1ccccc1)C1CCCCC1	KB-V1 cytotox 23µM
O=S(=O)(Nc1ccc(N2CCCCC2)cc1)c1ccccc1	KB-V1 cytotox 20.6µM, ELG1 repair inh inconclusive
CCOC(=O)c1c(C)c(C(=O)Nc2ccc3c(c2)OCCO3)c(C)n1C	KB-3-1 tox inconclusive, MCF10A rerep inconclusive, KB-V1 cytotox 15µM, ELG1 repair inh inconclusive
Cc1cc(O)c(C(C[N+](=O)[O-])c2ccc(Cl)cc2)c(=O)o1 (stereo unspecified)	none
CCC(=O)N1CCN(c2ccc(NC(=O)c3ccc([N+](=O)[O-])o3)cc2Cl)CC1	KB-3-1 tox inconclusive, MCF10A rerep inconclusive, ELG1 repair inh inconclusive
CCCn1nc(NC(=O)CC(C)C)c2cc3ccccc3nc21	MCF10A rerep inconclusive, KB-V1 cytotox 5.17µM
CCOC(=O)Cn1c(=O)n(C2CCCCC2)c2nc(-c3cccc(C)c3)nc(C(N)=O)c21	none (no result: MCF10A rerep, SW480 rerep, ELG1 repair inh)
COc1ccc(OCCSc2nnc(CCNC(=O)c3ccc(Cl)c(Cl)c3)n2C)cc1	ELG1 repair inh inconclusive
COc1ccc(C(=O)Nc2ccc(C(=O)O)cc2NC(=O)c2ccc(OC)cc2)cc1	MCF10A rerep inconclusive, ELG1 repair inh inconclusive
CC(OC(=O)C1CCN(c2ccc(C(F)(F)F)cn2)CC1)C(=O)NC1CCCCC1C (stereo unspecified)	KB-V1 cytotox 23µM
COC1C=CC=C(C)C(=O)NC2=CC(=O)C(N)=C(CC(C)CC(OC)C(O)C(C)C=C(C)C1OC(N)=O)C2=O (stereo unspecified)	SW480 rerep 0.23µM (no result: ELG1 repair inh)
COc1ccc(C(=O)N2CCN(C(=O)c3cc(OC)c(OC)c(OC)c3)CC2)cc1	none
CCCS(=O)(=O)NC(=O)C1(C)CCCN(C(=O)c2cc(C)n(C(C)(C)C)n2)C1 (stereo unspecified)	none (no result: MCF10A rerep, SW480 rerep, ELG1 repair inh)
CCOC(=O)/C=C1/SCC(=O)N1CC(=O)Nc1cccc(F)c1	none
CC1(C)CC(=O)c2cc(C(=O)Nc3ccc(Br)cc3)c(=O)n(-c3ccc(Cl)cc3)c2C1	none (no result: MCF10A rerep, SW480 rerep, ELG1 repair inh)
CSc1ccccc1OCc1cc(C(=O)NCCC2=CCCCC2)no1	KB-V1 cytotox 23µM
Cc1nc(N2CCN(c3ccccn3)CC2)c2c(C)c(C(=O)Nc3ccccc3F)sc2n1	KB-3-1 tox 21µM, KB-V1 cytotox inconclusive, ELG1 repair inh 9.2µM
O=C(Nc1cc(S(=O)(=O)Nc2ccc(Cl)cc2)ccc1N1CCCCC1)c1ccc(F)cc1Cl	KB-3-1 tox 16µM, SW480 rerep inconclusive, KB-V1 cytotox inconclusive
CC1CCN(C(=O)Nc2ccc3nc(-c4ccco4)c(-c4ccco4)nc3c2)CC1	KB-V1 cytotox inconclusive (no result: MCF10A rerep, SW480 rerep, ELG1 repair inh)
CCC1(CC)NC(=O)N(CC(=O)OC(C)C(=O)Nc2cc([N+](=O)[O-])ccc2OC)C1=O (stereo unspecified)	none (no result: KB-3-1 tox, KB-V1 cytotox)
Cc1csc(SCC(=O)Nc2sc3c(c2C#N)CCC3)n1	KB-3-1 tox inconclusive, MCF10A rerep inconclusive, SW480 rerep inconclusive
CCc1cc2c(NCC(=O)O)ncnc2s1	none
CC(=O)Oc1ccc(N2C(=O)c3cccc4c([N+](=O)[O-])ccc(c34)C2=O)cc1	MCF10A rerep inconclusive, SW480 rerep inconclusive, ELG1 repair inh 18µM
O=C(CSc1nc(-c2ccc(F)cc2)[nH]c1-c1ccc(F)cc1)Nc1ccc2c(c1)OCCO2	KB-3-1 tox inconclusive, KB-V1 cytotox 18µM (no result: MCF10A rerep, SW480 rerep, ELG1 repair inh)
COc1cc(C(=O)Nc2sc3c(c2C#N)CCN(C(C)=O)C3)cc(OC)c1OC	KB-3-1 tox inconclusive
NC(COCc1ccccc1)c1csc(NC(=O)Nc2cccc(Cl)c2)n1 (stereo unspecified)	none (no result: MCF10A rerep, SW480 rerep, ELG1 repair inh)
COC(=O)c1cn(C(=O)c2ccc(C)cc2)c2ccccc12	SW480 rerep 7.3µM
COc1ccc(C(=O)Nn2c(SCC(=O)NC3CCCCC3)nc3ccccc3c2=O)cc1	KB-V1 cytotox 18µM, ELG1 repair inh inconclusive
N#Cc1cc2ccncc2c2ccccc12	KB-3-1 tox inconclusive (no result: MCF10A rerep, SW480 rerep, ELG1 repair inh)
COC(=O)c1nc(-c2ccc(C)cc2)oc1N(C)C	KB-V1 cytotox inconclusive
Cc1ccccc1NC(=O)Cc1nc(COC(=O)c2nc(Cl)ccc2Cl)cs1	none
O=c1c2ccccc2nc(SCc2ccc([N+](=O)[O-])cc2)n1CCCO	KB-V1 cytotox 2.9µM, ELG1 repair inh inconclusive
OCC1OC(Nc2ccccc2C=NO)C(O)C1O (stereo unspecified)	none (no result: MCF10A rerep, SW480 rerep, ELG1 repair inh)
